# ChEMBL document CHEMBL3988442, “University of Dundee, Small-Polar-MMV Screening Library” (2021)
# The whole screen tested about 48,000 compounds, of which about 13,000 (27%) showed an effect of 50% or more. This is one part of the list.
# Tested on: Wolbachia pipientis
# Assay: Anti-Wolbachia Cell-Based Screen
# Format: functional
# Set-up: scale not given: in the data most compounds retested in dose-response had high values
# Details: 5 µM
row,SMILES,Percent Effect
1,CCC(CO)N(Cc1cccc(-n2cccn2)c1)Cc1ccccn1 (configuration not stated),-1.98%
2,c1csc(N2CCCN(c3ncnc4sccc34)CC2)n1,165.2%
3,O=C(NCCC1=CCCCC1)c1cc(-c2ccc(O)cc2)n[nH]1,12.27%
4,CCS(=O)(=O)N1CCO[C@H]2[C@H](Oc3ncccc3F)CC[C@@H]21.O=C(O)C(F)(F)F,5.015%
5,CC(C)(C)C(=O)CN1CCc2ccccc2NCCC1=O,91.03%
6,CN(C)S(=O)(=O)N1CCC(c2cccc(Cc3ccccc3Cl)n2)CC1,111.4%
7,Cc1nc(C)c(C(=O)NCCNc2cc(N3CCCC3)ncn2)s1,20.28%
8,O=C(NS(=O)(=O)c1ccccc1Cl)c1cccc2c1OCCO2,-4.478%
9,Brc1ccc(CN2CCC(NCc3ncc[nH]3)CC2)cc1,0.1556%
10,O=S(=O)(c1ccccc1Cl)N1CCCC(c2ncc[nH]2)C1 (configuration not stated),-0.103%
11,CC(C)N(C)Cc1cnc2n1CCN(C(=O)Cc1cccs1)C2C.O=C(O)C(F)(F)F (configuration not stated),0.7731%
12,Cc1ccc(S(=O)(=O)N2CCC(O)(CN(C)C)C2)cc1 (configuration not stated),128.7%
13,Cc1ccsc1CN1C[C@@H]2COC[C@]2(COCC(=O)N(C)C)C1.O=C(O)C(F)(F)F,107.4%
14,Cc1ccc(OC2CCN(CCn3cncn3)CC2)cc1,-5.94%
15,Cn1ncc2c1CN(Cc1cccnc1)CC2COCC1CC1.O=C(O)C(F)(F)F.O=C(O)C(F)(F)F.O=C(O)C(F)(F)F (configuration not stated),2.893%
16,Cn1cc(CN2CCC3(CCC(C(=O)NCC4CC4)C3)CC2)cn1.O=C(O)C(F)(F)F (configuration not stated),38.61%

row,SMILES,Percent Effect
1,Cc1ccc(C#N)c(N2CCC(c3nccn3Cc3cscn3)CC2)n1,-1.954%
2,Cc1ccccc1N1CCCN(CC2(O)CCCNC2)CC1 (configuration not stated),-10.43%
3,Cc1ccc(C2(O)CCN(Cc3nnc(-c4cccnc4)o3)CC2)nc1,-8.871%
4,CCc1noc(C)c1C(=O)N1C[C@H](NS(C)(=O)=O)[C@@H](C2CC2)C1,7.684%
5,C[C@@H]1CN(Cc2ccncc2)C[C@]1(C)O,97.25%
6,CNS(=O)(=O)CC(=O)NC(C)Cc1ccc(-c2ccccc2)cc1 (configuration not stated),-4.402%
7,Cc1nnc(C[C@@H]2COC[C@H]3CN(C(=O)C4=CCCC4)C[C@@H]23)o1,-9.93%
8,CC(C)c1nc(C2CCCN2C(=O)c2ccc3nncn3c2)no1 (configuration not stated),-6.434%
9,COc1ccccc1C(=O)Nc1cc(CC(C)C)nn1C,100.2%
10,Cc1ccc(CN2CCC(F)(F)C3(CCN(c4cnccn4)C3)C2)o1.O=C(O)C(F)(F)F.O=C(O)C(F)(F)F (configuration not stated),15.24%
11,Cl.c1ccc(CNc2cc(C3CCCNC3)ccn2)nc1 (configuration not stated),70.58%
12,Cc1ccc(N2CCC(c3[nH]ncc3Cc3ccccc3)CC2)nn1,27.05%
13,CCOc1ncccc1CNC(=O)Nc1ccc(OC)c(OC)c1,124%
14,Cc1c(C(=O)N2CCCC2c2cnn(C)c2)cnn1-c1ccccc1 (configuration not stated),112.8%
15,Cc1nn(C)c(C)c1CN(Cc1cccn1-c1ncccn1)C(C)C,-15.44%
16,CCOc1ccccc1-c1noc(CN(C)Cc2cnn(C)c2)n1,-16.57%
